The list is not random: actives were taken first. Their share in the collection is about 2.4%.
Pf gamet viab = P. falciparum stage V gametocyte viability inhibition; P. falciparum stage V gametocytes, ATP luminescence, 24 h; inhibition, % at 10.9 µM; hit rate 0.065% among 150,000; AID 743093;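 active means inhibition above the mean plus 3 SD of compounds within the control limits, set per campaign, cut at about 38% in these data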;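 further: 0% = DMSO wells and 100% = medium only without gametocytes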
Arbovirus anti = arbovirus infection inhibition. arbovirus infection cell-based antiviral screen. inhibition, % at 10 µM. hit rate 0.37% among 200,000. AID 1251; in the data active means inhibition above about 30%
MEKK3 PB1 HTS = MEKK3-MEK5 PB1 interaction, increase or decrease; Q99759; bead-based flow cytometry, Alexa488-MEK5 binding to MEKK3; actives lie on both sides; 0 = blocked by unlabeled MEK5, 100 = vehicle; binding response (% of control), % at 10 µM; hit rate 1.4% among 290,000; AID 1529;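 active means binding response more than 3 SD above or below the average of its plate-row segment, actives on both sides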;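 further: Alexa488 bead fluorescence after subtracting the streptavidin-only scavenger bead signal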
Target sequence (Q99759 whole entry, looked up): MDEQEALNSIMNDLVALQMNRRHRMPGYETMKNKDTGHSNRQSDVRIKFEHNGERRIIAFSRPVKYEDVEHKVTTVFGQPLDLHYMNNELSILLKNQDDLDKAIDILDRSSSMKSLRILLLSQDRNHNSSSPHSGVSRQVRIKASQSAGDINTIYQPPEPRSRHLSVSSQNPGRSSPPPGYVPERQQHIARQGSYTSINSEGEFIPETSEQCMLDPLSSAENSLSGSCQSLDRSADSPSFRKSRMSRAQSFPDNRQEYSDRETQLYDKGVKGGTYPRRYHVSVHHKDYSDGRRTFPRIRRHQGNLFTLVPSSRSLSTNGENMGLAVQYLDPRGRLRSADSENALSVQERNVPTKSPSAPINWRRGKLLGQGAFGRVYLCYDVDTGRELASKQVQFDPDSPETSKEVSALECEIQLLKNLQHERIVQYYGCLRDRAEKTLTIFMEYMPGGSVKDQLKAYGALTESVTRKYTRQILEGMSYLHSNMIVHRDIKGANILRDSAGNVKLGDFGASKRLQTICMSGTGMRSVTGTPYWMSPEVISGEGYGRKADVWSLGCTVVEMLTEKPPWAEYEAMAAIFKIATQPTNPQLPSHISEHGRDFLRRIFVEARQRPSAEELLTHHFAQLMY
MEKK2mut PB1 HTS = signal of MEK5 binding to mutant human MEKK2 PB1 domain | AID 1530 | percent response, % at 10 µM | hit rate 0.35% among 290,000 | bead flow cytometry, Alexa488-MEK5 binding to MEKK2 mutant; in the data active means percent response above about 24%, passing the limit was not always enough
MEKK2 WT-MEK5 = raises or lowers MEK5 binding to wildtype human MEKK2 PB1 domain; Q9Y2U5; bead flow cytometry, Alexa488-MEK5 binding to MEKK2 WT; actives lie on both sides; binding response (% of control), % at 10 µM; hit rate 1.1% among 290,000; in the data active means binding response below about 67% or above about 130%
MEKK2wt confirm = raises or lowers MEK5 binding to wildtype human MEKK2, retest; shares compounds with MEKK3 PB1 HTS; binding response (% of control), % at 10 µM; bead flow cytometry, Alexa488-MEK5 binding to MEKK2 WT; actives lie on both sides; AID 1892; hit rate 2.4% among 5,900; in the data active means binding response below about 16% or above about 210%; inactive means in between
MEKK2mut confirm = signal of MEK5 binding to mutant human MEKK2, retest. bead flow cytometry, Alexa488-MEK5 binding to MEKK2 mutant. hit rate 2% among 5,900. percent response, % at 10 µM. shares compounds with MEKK3 PB1 HTS; in the data active means percent response mostly above about 71%, no sharp cut-off; inactive means mostly below about 38%;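 further: higher means compound restores mutant binding toward wildtype level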
MEKK3-MEK5 inh = confirmation of inhibitors of MEK5 binding to human MEKK3; shares compounds with MEKK3 PB1 HTS; bead flow cytometry, Alexa488-MEK5 binding to MEKK3; active compounds read low; binding response (% of control), % at 10 µM; hit rate 1.8% among 5,900; AID 1894;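 active means binding response below 72% of control, or above a set upper limit, though filed actives all read lower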;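 further: 100% = DMSO only wells and 0% = binding blocked by excess unlabeled MEK5; lower values mean stronger disruption of MEK5 binding to MEKK3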
Starred values were filed as active, the others as inactive; [ ] = another dose, or the depositor's remark.

What do the screens show for `COc1cccc(CN2CCNC(=O)C2CC(=O)NCCn2ccc3ccccc32)c1OC` (centres undefined)?
Pf gamet viab: 19.4; Arbovirus anti: -3.2; MEKK3 PB1 HTS: 104.0; MEKK2mut PB1 HTS: 3.0; MEKK2 WT-MEK5: 111.0

How did CC(C)c1ccc(C2c3[nH]c4ccccc4c3C[C@H]3C(=O)N(c4ccccc4C(=O)N4CCC[C@H]4C(=O)O)C(=O)N23)cc1 (some centres undefined) do in these assays?
MEKK3 PB1 HTS: 99.0; MEKK2mut PB1 HTS: -2.0; MEKK2 WT-MEK5: 95.0

What do the screens show for `Cc1cc(C(=O)OC(C(=O)Nc2cccc(C(F)(F)F)c2)c2ccccc2)c(C)o1` (centres undefined)?
Arbovirus anti: -15.5; MEKK3 PB1 HTS: 145.0*; MEKK2mut PB1 HTS: 3.0; MEKK2 WT-MEK5: 107.0; MEKK2wt confirm: 103.0; MEKK2mut confirm: 2.0; MEKK3-MEK5 inh: 101.0

What do the screens show for `O=[N+]([O-])c1ccc2sc(SCc3nc4ccccn4c3Br)nc2c1`?
Arbovirus anti: -2.0; MEKK3 PB1 HTS: 138.0*; MEKK2mut PB1 HTS: 0.0; MEKK2 WT-MEK5: 104.0; MEKK2wt confirm: 102.0; MEKK2mut confirm: -2.0; MEKK3-MEK5 inh: 102.0

How did CCCNC(=O)CSc1nc2ccccc2c(=O)n1CCC do in these assays?
Pf gamet viab: 18.8; Arbovirus anti: 6.7; MEKK3 PB1 HTS: 128.0*; MEKK2mut PB1 HTS: -1.0; MEKK2 WT-MEK5: 112.0; MEKK2wt confirm: 101.0; MEKK2mut confirm: 3.0; MEKK3-MEK5 inh: 104.0

How did N#C/C(=C\C1=C(N2CCOCC2)C(=C\c2ccc(Cl)cc2)/CC1)C(=O)Nc1ccccc1F do in these assays?
Pf gamet viab: 15.1; Arbovirus anti: -24.9; MEKK3 PB1 HTS: 7.0*[inhibitor]; MEKK2mut PB1 HTS: -9.0; MEKK2wt confirm: 72.0; MEKK2mut confirm: -19.0; MEKK3-MEK5 inh: 73.0

Results for Cc1sc2nc(CN3CCCC3)nc(N3CCN(S(=O)(=O)c4cccs4)CC3)c2c1C ?
Arbovirus anti: -19.1; MEKK3 PB1 HTS: 103.0; MEKK2mut PB1 HTS: 4.0; MEKK2 WT-MEK5: 145.0*; MEKK2wt confirm: 141.0; MEKK2mut confirm: 36.0; MEKK3-MEK5 inh: 109.0

How did Clc1ccc(OCCCNCc2ccccc2)c(Br)c1 do in these assays?
Arbovirus anti: -35.2; MEKK3 PB1 HTS: 105.0; MEKK2mut PB1 HTS: 22.0; MEKK2 WT-MEK5: 153.0*; MEKK2wt confirm: 134.0; MEKK2mut confirm: 19.0; MEKK3-MEK5 inh: 103.0

What do the screens show for `COc1ccc(NC(=O)CN2C(=O)CSC(C)C2=O)c(OC)c1` (centres undefined)?
Pf gamet viab: 7.2; Arbovirus anti: -12.2; MEKK3 PB1 HTS: 137.0*; MEKK2mut PB1 HTS: 0.0; MEKK2 WT-MEK5: 107.0; MEKK2wt confirm: 101.0; MEKK2mut confirm: 1.0; MEKK3-MEK5 inh: 103.0

Results for Cc1cccnc1CCNC(=O)CC1C(=O)NCCN1CC1CCCCC1 (centres undefined) ?
Pf gamet viab: 8.1; Arbovirus anti: -2.6; MEKK3 PB1 HTS: 103.0; MEKK2mut PB1 HTS: -1.0; MEKK2 WT-MEK5: 103.0

What do the screens show for `CCCCCCCNC(=O)C1(CC2CC(c3ccc(Cl)cc3)=NO2)CCNCC1` (centres undefined)?
MEKK3 PB1 HTS: 106.0; MEKK2mut PB1 HTS: 11.0; MEKK2 WT-MEK5: 158.0*; MEKK2wt confirm: 150.0; MEKK2mut confirm: 22.0; MEKK3-MEK5 inh: 105.0

Results for COc1ccccc1C1CC(=O)NC(C)=C1C(=O)OC(C)C (centres undefined) ?
Pf gamet viab: -7.4; Arbovirus anti: -4.8; MEKK3 PB1 HTS: 49.0*[inhibitor]; MEKK2mut PB1 HTS: -15.0; MEKK2 WT-MEK5: 54.0; MEKK2wt confirm: 96.0; MEKK2mut confirm: -2.0; MEKK3-MEK5 inh: 104.0

What do the screens show for `CCCCOCCCNCC(=O)Nc1ccc(S(N)(=O)=O)cc1`?
Pf gamet viab: -11.9; Arbovirus anti: 7.8; MEKK3 PB1 HTS: 81.0; MEKK2mut PB1 HTS: -10.0; MEKK2 WT-MEK5: 93.0

How did Cc1cccc(C)c1NC(=S)N(Cc1ccco1)C1CCN(C(C)C)CC1 do in these assays?
Pf gamet viab: -13.2; Arbovirus anti: 2.0; MEKK3 PB1 HTS: 128.0*; MEKK2mut PB1 HTS: 1.0; MEKK2 WT-MEK5: 107.0; MEKK2wt confirm: 112.0; MEKK2mut confirm: 15.0; MEKK3-MEK5 inh: 105.0

What do the screens show for `O=C(Nc1ccccc1C(=O)N/N=C/c1ccc(O)cc1)c1ccccc1`?
Pf gamet viab: 6.0; MEKK3 PB1 HTS: 100.0; MEKK2mut PB1 HTS: -9.0; MEKK2 WT-MEK5: 98.0

How did COc1ccc(NC(=O)COc2nsnc2N2CCCCC2)cc1 do in these assays?
Pf gamet viab: 12.9; Arbovirus anti: 1.9; MEKK3 PB1 HTS: 27.0*[inhibitor]; MEKK2mut PB1 HTS: -33.0; MEKK2 WT-MEK5: 44.0*[inhibitor]; MEKK2wt confirm: 95.0; MEKK2mut confirm: -1.0; MEKK3-MEK5 inh: 99.0

How did O=c1c2ccccc2nc(/C=C/c2c[nH]c3ccccc23)n1-c1ccc([N+](=O)[O-])cc1 do in these assays?
Pf gamet viab: -6.8; Arbovirus anti: -17.0; MEKK3 PB1 HTS: 75.0*[inhibitor]; MEKK2mut PB1 HTS: -2.0; MEKK2 WT-MEK5: 95.0; MEKK2wt confirm: 96.0; MEKK2mut confirm: -7.0; MEKK3-MEK5 inh: 96.0

What do the screens show for `CCOc1cccc2sc(N(CCN(C)C)C(=O)c3ccc4c(c3)OCCO4)nc12`?
MEKK3 PB1 HTS: 105.0; MEKK2mut PB1 HTS: 10.0; MEKK2 WT-MEK5: 117.0

What do the screens show for `CCCN(CCC)Cc1cc(=O)oc2cc3c(cc12)CCC3`?
Pf gamet viab: 10.7; MEKK3 PB1 HTS: 103.0; MEKK2mut PB1 HTS: 5.0; MEKK2 WT-MEK5: 99.0

How did CN1CCN(NC(=O)C23CC4CC(CC(C4)C2)C3)CC1 do in these assays?
Pf gamet viab: 9.1; Arbovirus anti: -3.5; MEKK3 PB1 HTS: 108.0; MEKK2mut PB1 HTS: 3.0; MEKK2 WT-MEK5: 108.0

What do the screens show for `CCN(CC)S(=O)(=O)c1cccc(-c2nnc(SCC(=O)NC)n2N)c1`?
Pf gamet viab: -25.2; Arbovirus anti: 2.8; MEKK3 PB1 HTS: 6.0*[inhibitor]; MEKK2mut PB1 HTS: -17.0; MEKK2 WT-MEK5: 7.0*[inhibitor]; MEKK2wt confirm: 114.0; MEKK2mut confirm: 10.0; MEKK3-MEK5 inh: 107.0

How did CC(C)(C)c1cc(NCCCn2ccnc2)n2ncc(-c3ccc(Cl)cc3)c2n1 do in these assays?
Arbovirus anti: -27.9; MEKK3 PB1 HTS: 98.0; MEKK2mut PB1 HTS: 37.0*; MEKK2 WT-MEK5: 157.0*; MEKK2wt confirm: 158.0; MEKK2mut confirm: 37.0; MEKK3-MEK5 inh: 113.0

What do the screens show for `CCOC(=O)Nc1ccc2c(c1)N(C(=O)CN1CCN(CCO)CC1)c1ccccc1CC2`?
Pf gamet viab: -8.8; MEKK3 PB1 HTS: 103.0; MEKK2mut PB1 HTS: 6.0; MEKK2 WT-MEK5: 109.0

What do the screens show for `Cc1ccc2c(c1)c(C)c(C)n2CC(O)Cn1nnc2ccccc21` (centres undefined)?
Pf gamet viab: -15.1; Arbovirus anti: 13.7; MEKK3 PB1 HTS: 103.0; MEKK2mut PB1 HTS: 0.0; MEKK2 WT-MEK5: 101.0

How did CCOC(=O)/C(C)=C1\NC(C)(C)Cc2ccccc21 do in these assays?
Pf gamet viab: -3.5; Arbovirus anti: 6.9; MEKK3 PB1 HTS: 96.0; MEKK2mut PB1 HTS: -3.0; MEKK2 WT-MEK5: 96.0
